Bioassay records (PubChem)
GLS inhibitor – glutaminase GLS (human) inhibition; O94925; GLS enzymatic activity, qHTS titration; Potency, µM (highest dose often 45.5 µM), for the others: top-dose activity change, negative = inhibition, usual class: inhibitors; 0.21% of 410,000 active; AID 624170; note: potency is the fitted concentration of half-maximal effect; % is set by controls: 0 for no effect and ±100 for the full control effect
Target sequence (O94925 whole entry, looked up): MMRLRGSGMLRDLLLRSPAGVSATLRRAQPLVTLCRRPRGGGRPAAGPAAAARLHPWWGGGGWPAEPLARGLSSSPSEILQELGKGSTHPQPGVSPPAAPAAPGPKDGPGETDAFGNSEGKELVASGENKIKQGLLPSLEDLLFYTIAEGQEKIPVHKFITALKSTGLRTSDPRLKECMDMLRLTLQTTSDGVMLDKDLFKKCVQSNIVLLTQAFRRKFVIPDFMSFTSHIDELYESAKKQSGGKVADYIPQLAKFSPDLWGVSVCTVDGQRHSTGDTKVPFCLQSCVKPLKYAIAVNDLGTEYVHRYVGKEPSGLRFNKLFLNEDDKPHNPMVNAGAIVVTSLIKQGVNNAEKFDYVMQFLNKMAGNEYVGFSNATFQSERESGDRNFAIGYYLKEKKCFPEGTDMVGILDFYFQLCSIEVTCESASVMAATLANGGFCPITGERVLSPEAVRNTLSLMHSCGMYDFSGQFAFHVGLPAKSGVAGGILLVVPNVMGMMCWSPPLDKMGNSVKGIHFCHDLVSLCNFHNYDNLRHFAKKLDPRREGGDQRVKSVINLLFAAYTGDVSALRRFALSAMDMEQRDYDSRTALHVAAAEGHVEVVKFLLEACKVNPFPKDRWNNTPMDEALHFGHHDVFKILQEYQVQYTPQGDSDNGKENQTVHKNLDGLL
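Enzyme dispensed in phosphate buffer (45 mM, pH 8.2, 0.02% Tween-20), compounds pinned in, then 1 mM L-glutamine solution and the glutamate oxidase–HRP–Amplex Red mix added; fluorescence read immediately and again after 30 min at room temperature.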
BRCA1 expr act – BRCA1 expression activation; MCF7-BRCA1-FFLuc reporter, luminescence, 48 h; response scale: scaled: vehicle 0%, 10 µM genistein 100%; 1.1% of 380,000 active; AID 624202; Potency, µM (titrated, usually from 46.1 µM), for the others: at the top dose activation, usual class: activators; note: potency is the fitted concentration of half-maximal effect; nearly all actives have a fitted effect of over 80% in size
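Reporter cells (MCF7, BRCA1 promoter-firefly luciferase) received library compounds across a concentration series for 48 h. End-point luminescence was measured and concentration-effect curves derived after normalization.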
TCR act – activators of T cell receptors; primary human leukocytes, anti-CD3, IL-2 HTRF, 48 h; Potency, µM (highest dose often 9.22 µM), inactives show at the top dose activation of IL-2 secretion, most hits filed as activators; 330,000 tested, under 10 active; AID 504894; note: % of control where 0% means no effect
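Activity was scored as IL-2 release from primary human leukocytes given only a TCR signal (a-CD3 beads) plus compound for 48 hr. Detection used a two-antibody HTRF format read at 665nm.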
p53 reactivator – re-activators of mutant p53. H1299 p53-A138V BP100-luciferase reporter, luminescence, 24 h. 0.063% of 320,000 active. Potency, µM (doses to about 92.2 µM), inactives show at the highest dose activity change, positive = activation, most hits filed as activators. AID 504706; note: potency is the fitted concentration of half-maximal effect; % of control where 0% means no effect; nearly all actives have a fitted effect of over 45% in size
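p53-null H1299 cells stably carrying temperature-sensitive p53-A138V and a BP100-luciferase reporter were pinned with compounds (4-point, 1:5 series) and held 24 hrs at 37 deg C. Luminescence was read 10 min after detection reagent.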
TSHR antag – antagonists of human thyroid stimulating hormone receptor. AID 504810. P16473. 0.2% of 330,000 active. TSHR-expressing cells, TSH-stimulated cAMP HTRF, 2 h; active compounds read low. activity change, negative = inhibition, % at 11.5 µM;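 active = activity change below a set negative limit, meaning inhibition stronger than a set level, cut at about -70% in these data; inconclusive = activity change between two set negative limits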; note: % is set by controls: 0 for no effect and ±100 for the full control effect
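TSHR-expressing cells, 200/well, pre-treated with compound, then stimulated with EC80 TSH (4nM final) for 2 hours at 37 deg C. cAMP measured by competitive HTRF: anti-cAMP cryptate antibody in lysis buffer plus cAMP-d2, read after 30 minutes at room temperature.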
N370S GC mod – N370S glucocerebrosidase modulation, Gaucher chaperone candidate; Potency, µM (doses to about 59.4 µM), for the others: at the top dose activity change, negative = inhibition, usual class: inhibitors; 0.092% of 330,000 active; P04062; N370S GC spleen homogenate, 4MU-glucoside fluorescence; AID 2101;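 note: potency is the fitted concentration of half-maximal effect; 0% = full enzyme activity and -100% = no enzyme basal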
Active calls of the source: *; ? = inconclusive; nt = not tested or not shown; [ ] = remark or other dose. Compounds with a hit are over-represented: about 1.4% of the library has one in this group of screens. Unless noted, calls come from the whole dose curve; as a rule, active = well fitted curve in the direction sought with a large enough effect; inconclusive = small, poorly fitted or top-dose-only effect, or another doubt; inactive = no such curve, though single readings can be large; an effect the other way counts as inactive or inconclusive.

SMILES	GLS inhibitor	BRCA1 expr act	TCR act	p53 reactivator	TSHR antag	N370S GC mod
CC1CCc2sc(C(=O)NCc3ccccn3)cc2C1 (stereo not drawn)	-4.8%	11.2µM*	-5.3%	15.3%	-5.1	10.7%
COc1cccc(C2=Nn3c(nnc3-c3ccccc3C)SC2)c1	nt	nt	nt	nt	nt	-6.8%
COc1cc(C(C(=O)NC(C)(C)C)N(C(=O)CNC(=O)c2cccs2)c2ccccc2)cc(OC)c1OC (stereo not drawn)	9.7%	-0.4%	-3.4%	-2.3%	-2.1	12.6µM*
O=C(c1ccc2c3n(nc2c1)-c1ccccc1CO3)N1CCCCC1	2.8%	?	12.8%	-11.2%	-3.0	18.1%
O=C(CC1SC(=O)N(c2ccccc2)C1=O)Nc1ccc(Cl)cc1 (stereo not drawn)	11.2µM*	11.7%	-0.1%	10.5%	0.3	-0.4%
CC(C)CSC1=NSC2=NC(=O)/C(=C\c3coc4ccccc4c3=O)C(=N)N12	9.4%	23.0%	1.5%	?	-25.0	2.7%
CC(=O)c1sc(NC(=O)c2ccc(Cl)cc2)nc1C	8.9%	3.16µM*	13.4%	9.4%	-12.4	-3.7%
O=C(NN=Cc1ccc2c(c1)OCO2)C1CC1	-3.6%	7.08µM*	5.0%	nt	nt	nt
COC(=O)c1cn(CC(=O)NCc2ccco2)c2ccccc12	-2.9%	46.7%	-0.4%	21.4%	1.5	3.1%
CCOC(=O)c1ccc(CNCc2ccc(Br)cc2)cc1	1.9%	-37.8%	-2.8%[46.1 µM]	8.7%	1.2	-8.5%
CCCCCCC[C@@H](C/C=C/CCC(=O)N(C)C/C(=C/Cl)C/C(=C\C(=O)N1C[C@H](O)CC1=O)OC)OC	-0.7%	-11.4%	7.2%	-2.2%	2.5	nt
CCOc1ccc(N=C(/C(C(=O)C(=O)N2CCOCC2)=C(\O)c2ccccc2)c2ccccc2)cc1	16.0%	7.94µM*	-2.0%[46.1 µM]	?	-8.4	1.8%
CC(=O)c1cccc(NC(=O)c2noc3c2CCCC3)c1	-6.6%	nt	nt	nt	nt	nt
CN(C)c1ccc(C(=C2C=CC(=[N+](C)C)C=C2)c2ccc(N(C)C)cc2)cc1	1.7%	-71.5%	nt	nt	nt	3.16µM*
COc1ccc(/C=N/n2cnnc2SCCO)cc1OC	-0.4%	-0.6%	0.7%	?	-11.5	2.7%
COc1ccc(C(NC(=O)COc2ccc(C#N)cc2)c2ccc(OC)cc2)cc1	nt	4.5%	nt	nt	nt	nt
O=C(Nc1ccccc1N1CCOCC1)c1ccc(S(=O)(=O)NCc2ccco2)cc1	5.0%	2.2%	-1.6%	-1.4%	-76.8*	13.7%
Cc1ccc(O)c(N=Cc2cc(Cc3ccccc3)cc([N+](=O)[O-])c2O)c1	11.2µM*	-79.3%	-9.1%	3.8%	-40.2	19.5%
O=C(c1ccc2c3n(nc2c1)-c1ccc(Cl)cc1CO3)N1CCOCC1	-3.3%	6.31µM*	3.0%	?	-5.1	-3.4%
O=[N+]([O-])c1ccc2oc(-c3ccccc3)nc2c1	-0.8%	3.16µM*	-4.1%	8.8%	-8.2	-1.1%
Cc1nnc(NC(=O)c2cc3ccccc3o2)s1	8.4%	7.08µM*	1.4%	?	-8.4	-10.1%
C#CCOCCOCCOCCNc1nc(N2CCN(C(=O)CCCCCCCCCCNC(=O)[C@H](CCCCN)n3cc(CCO)nn3)CC2)nc(N2CCN(C(=O)CCCCCCCCCCNC(=O)[C@H](CCCN=C(N)N)n3cc(C[C@@H](C)CC)nn3)CC2)n1	?	-31.6%	6.0%	-6.4%	-16.0	7.94µM*
CC(C)(C)c1ccc(N2C[C@@H](COc3ccc(C(=O)O)cc3)CC2=O)cc1	nt	nt	nt	nt	nt	-16.8%
COc1ccc(Cl)cc1NC(=O)C1CCN(C(=O)C2CC(=O)N(c3ccc(C)cc3)C2)CC1 (stereo not drawn)	-12.0%	0.0%	1.5%	-11.6%	-113.4*	-22.0%
C#CCOCCOCCOCCNc1nc(N2CCN(C(=O)CCCCCCCCCCNC(=O)[C@H]([C@@H](C)CC)n3cc(CCCCCN)nn3)CC2)nc(N2CCN(C(=O)CCCCCCCCCCNC(=O)[C@@H]([C@H](C)O)n3cc(C)nn3)CC2)n1	?	-61.2%	1.0%	-20.2%	-10.1	?
SMILES	GLS inhibitor	BRCA1 expr act	TCR act	p53 reactivator	TSHR antag	N370S GC mod
COc1cccc(C(=O)NCCSc2ccc(F)cc2)c1	-11.9%	11.2µM*	-1.8%	14.5%	2.8	7.9%
OC[C@@H]1OC(O)[C@H](O)[C@H](O)[C@H]1O (stereo partly drawn)	nt	nt	nt	nt	nt	3.9%
COc1ccc2c(c1)C(=O)CC2	nt	1.5%	nt	nt	nt	nt
CCC(CO)Nc1ccn2nc(-c3cccs3)cc2n1 (stereo not drawn)	7.8%	5.62µM*	nt	nt	nt	nt
COc1cccc(C(=O)Nc2ccc(C(=O)O)cc2)c1	9.5%	10.3%	-1.9%	1.1%	3.2	0.0%
CCN(CC)/[N+]([O-])=N/OCOC(=O)C(C)c1ccc2cc(OC(C)=O)ccc2c1 (stereo not drawn)	nt	-4.1%	nt	nt	nt	nt
CN(C)S(=O)(=O)Nc1ccc(-c2cn3ccsc3n2)cc1	-3.0%	11.2µM*	nt	nt	nt	nt
CC(C)c1ccc(Nc2nc(Nc3ccc(Cl)cc3)nc(N3CCOCC3)n2)cc1	nt	-1.8%	nt	nt	nt	nt
O=C(Cc1ccccc1)Nc1cc2c(cc1Cl)OCCCO2	-13.2%	3.16µM*	3.1%	29.2%	0.2	3.0%
O=c1[nH]c2ccccc2c(O)c1O	5.62µM*	-14.3%	4.4%	17.8%	18.9	-22.9%
Cc1cc(/C=C/c2ccc3cc(N(C)C)ccc3[n+]2C)c(C)n1-c1ccccc1	nt	nt	nt	nt	nt	7.7%
CN1CCN(/N=C/c2ccc(Br)cc2)CC1	-8.1%	5.62µM*	7.2%	10.0%	25.0	-7.2%
O=C(COc1ccccc1C(=O)Nc1cccc(F)c1)Nc1ccc(Br)cc1	nt	-10.7%	nt	nt	nt	nt
CCOC(=O)c1c(NC(=O)c2ccccc2)sc2c1CCc1ccccc1-2	-9.3%	-37.4%	0.2%[46.1 µM]	-6.2%	-7.0	2.0%
COc1ccccc1NC(C)C(=O)c1c(C)[nH]c2ccccc12 (stereo not drawn)	nt	13.1%	nt	nt	nt	nt
O=C(COC(=O)[C@H](Cc1c[nH]c2ccccc12)NC(=O)c1ccc(Cl)cc1)Nc1ccc2c(c1)OCO2	11.2%	0.4%	-2.0%	1.7%	-8.2	18.2%
CCOc1ccc2nc(SCc3ccccc3C#N)sc2c1	4.1%	7.94µM*	-4.7%	?	-15.2	-2.0%
CC(C)C(=O)Nc1nc2c(ncn2[C@H]2CC(O)[C@@H](CO)O2)c(=O)[nH]1 (stereo partly drawn)	nt	-66.6%	nt	nt	nt	nt
COc1cc(/C=C(\C#N)C(=O)Nc2cccc(C(=O)O)c2)ccc1OCc1ccc(C)cc1	?	5.01µM*	-2.9%	?	-16.9	-7.2%
N#Cc1cc2c(N)c(C(=O)Nc3ccccc3)sc2nc1N	nt	nt	nt	6.4%	-9.1	-2.9%
CN(C)c1ccc(C(=C2C=CC(=[N+](C)C)C=C2)c2ccccc2)cc1	25.6%	nt	nt	nt	nt	-8.6%
CCOC(=O)c1cc(C(=O)Nc2ccc(C)c(F)c2)nn1C	-2.9%	10µM*	2.3%	11.4%	-4.7	-5.2%
Cc1cccc(C)c1N(CCCc1cccnc1)C(=O)[C@@H](C)N	-1.0%	nt	nt	nt	nt	nt
Cc1cc(C)nc(NC(=O)/C=C/c2ccc(Cl)cc2Cl)c1	18.1%	6.31µM*	-3.1%	?	2.5	?
COC(=O)c1ccc(OCCOc2ccccc2)cc1	5.3%	5.4%	2.1%	18.9%	-5.9	6.3%
